# Reference: PubChem BioAssay (NCATS)
# Activity calls are given as the source filed them. Calls follow the shape of the dose curve; as a rule, active = well fitted activation curve with a large enough effect; inconclusive = small, poorly fitted or top-dose-only effect; inactive = flat fitted curve, though single readings scatter.
# Experiment: Cellular Toxicity (caspase-3) SHSY5Y (AID 657)
# Details: SH-SY5Y caspase-3 activation, DMSO zero, 10 µM staurosporine = 100%; series mostly up to 91.7 µM
# Excerpt: NIH Chemical Genomics Center [NCGC]
# NIH Molecular Libraries Screening Centers Network [MLSCN]
# National Institutes of Environmental Health Sciences [NIEHS]
# National Toxicology Program [NTP]
# We have developed a 1536-well cell-based assay for quantitative high throughput screening (qHTS) against a number of cell lines to determine in vitro caspase 3/7 activity of small molecules. This particular assay uses the SH-SY5Y cell line which is derived from human neuroblastoma.
# NCGC Assay Protocol Summary:
# The Caspase-Glo 3/7 assay (Promega) is a homogeneous method to measure caspase-3 and caspase-7 activities in cultured cells. The quantitation of caspase 3/7 activity is based on the cleavage of a peptide-aminoluciferin substrate. After caspase cleaves the substrate the free aminoluciferin is liberated and serves as the substrate of luciferase, which generates the light. The luminescent signal is proportional to the amount of caspase 3/7 activity present.
# Using the Caspase-Glo 3/7 assay, the amount of caspase 3/7 activity was measured in the SH-SY5Y cell line with complete culture medium following compound treatment for 16 hours. The assay was performed in opaque white 1536-well plates. In the screen, staurosporine and doxorubicin were used as positive controls. Library compounds were measured for their ability to cause the activation of caspase 3/7 in the cell line, as reflected by an increase in luminescence signal, in a concentration-dependent manner. Data were normalized to the controls for basal activity (DMSO only) and 100% stimulation (10 uM staurosporine). AC50 values were determined from concentration-response data modeled with the standard Hill equation.
# qHTS protocol for caspase 3/7 assay in SH-SY5Y cells
# [Step] [Parameter] [Value] [Description]
# 1. Reagent; 5 uL; 1500 SH-SY5Y cells/well
# 2. Time; 5 hr; 37 °C incubation
# 4. Controls; 23 nL; doxorubicin 7 pM to 100 uM & staurosporine 1.4 pM to 20 uM
# 5. Time; 16 hr; 37 °C incubation
# 6. Reagent; 5 uL; Caspase-Glo 3/7 reagent
# 7. Time; 1 hr; Room Temperature
# 8. Detection; Luminescence; Viewlux plate reader
# Keywords: caspase 3/7, apoptosis, SH-SY5Y cell line, luminescence, NTPHTS, NTPHTS_NCGC, NIEHS, EPA, DSSTox, MLSMR, MLSCN, NIH Roadmap, qHTS, NCGC
row,SMILES,outcome
1,O=[N+]([O-])c1cccc2c([N+](=O)[O-])cccc12,inactive
2,N#CC(Br)Br,inactive
3,Brc1cccc(-c2ccccc2)c1,inactive
4,CC(C)(C)C(O)(CCc1ccc(Cl)cc1)Cn1cncn1 (stereo not given),inactive
5,Nn1cnnc1,inactive
6,CCCCCC[N+](=O)[O-],inactive
7,Cc1ccc(OP(=O)(Oc2ccc(C)cc2)Oc2ccc(C)cc2)cc1,inactive
8,Nc1ccc(Oc2ccc(N)cc2)cc1,inactive
9,S=c1[nH]c2ccccc2[nH]1,inactive
10,OCCOCCO,inactive
11,BrCC(Br)C1CCC(Br)C(Br)C1 (stereo not given),inactive
12,O=[N+]([O-])CCO,inactive
13,OC[P+](CO)(CO)CO,inactive
14,Oc1cccc(Cl)c1,inactive
15,C=CC(=O)OCC(CC)CCCC (stereo not given),inactive
16,c1ccc(Nc2ccc(Nc3ccccc3)cc2)cc1,inactive
17,[O-][Cl+2]([O-])O,inactive
18,CN(C)C(=O)Nc1cccc(C(F)(F)F)c1,inactive
19,CN(C)c1ccc(N(C)C)cc1,inactive
20,CN(C)C(=O)Nc1ccc(Cl)cc1,inactive

row,SMILES,outcome
1,CC12CC1(C)C(=O)N(c1cc(Cl)cc(Cl)c1)C2=O (stereo not given),inactive
2,O=[N+]([O-])c1ccc(Cl)c(Cl)c1Cl,inactive
3,Nc1ccc(-c2ccc(N)cc2)cc1,inactive
4,ClCC(Br)CBr (stereo not given),inactive
5,CC(=O)CCC(C)=O,inactive
6,[O-][Cl+]O,inactive
7,Nc1ncc([N+](=O)[O-])s1,inactive
8,CN(C)c1ccc(N=Nc2ccccc2)cc1,inactive
9,ClCCOCOCCCl,inactive
10,O=[N+]([O-])c1c(Cl)c(Cl)c(Cl)c(Cl)c1Cl,inactive
11,C=CCc1cc(OC)c2c(c1)OCO2,inactive
12,CCCCC(=O)Cl,inactive
13,C=CC(=O)OCCO,inactive
14,CCOP(=S)(OCC)SCCSCC,inactive
15,CC(C)OS(C)(=O)=O,inactive
16,CCNCC,inactive
17,O=[N+]([O-])c1ccccc1O,inactive
18,COC(=O)Nc1nc2ccccc2[nH]1,inactive
19,O=[N+]([O-])c1cc(Cl)c(Cl)c(Cl)c1,inactive
20,Clc1ccc(C(Cl)(Cl)Cl)c(Cl)c1,inactive
